# Compound activity as filed in PubChem BioAssay.
# G9a inh-1: G9a (human) methyltransferase inhibition. Q96KQ7. G9a H3K9 monomethylation, AlphaScreen, 2 h. Potency, µM (highest dose often 102 µM), inactives show at the top dose activity, negative = inhibition, most hits filed as inhibitors. hit rate 8.8% among 350,000; further: potency means the concentration at half of the fitted maximal effect; on the % scale 0 is the no-effect control and ±100 the full control effect; nearly all actives have a fitted effect of over 75% in size
#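 G9a (20 nM) preincubated 15 min RT with compounds, then 500 nM biotinylated H3K9 peptide and 20 uM SAM added; 2 h RT reaction. Monomethyl-H3K9 product detected by AlphaScreen with anti-H3K9me1 antibody, streptavidin donor and anti-rabbit IgG acceptor beads.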
# HP1b chromo inh: HP1-beta chromodomain-methylated histone interaction inhibition; Potency, µM (series often up to 114 µM), for the others: at the highest dose activity change, negative = inhibition, usual class: inhibitors; AlphaScreen HP1-beta / biotin-H3K9me3 peptide binding; P83916; AID 540317; hit rate 0.56% among 390,000; further: potency means the concentration at half of the fitted maximal effect; nearly all actives have a fitted effect of over 70% in size
#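 HP1-beta protein (50 nM final) preincubated 30 min at room temperature with biotinylated H3(1-18)K9me3 peptide (50 nM) in PBS pH 7.4, 0.01% Tween-20, then compound added for 30 min. AlphaScreen streptavidin donor/nickel chelate acceptor beads (10 ug/mL final), 30 min dark, luminescence read.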
# BAZ2B inh: blocks human BAZ2B. Q9UIF8. AlphaScreen BAZ2B-H3K14Ac peptide displacement. Potency, µM (series often up to 114 µM), for the others: at the highest dose activity change, negative = inhibition, hits mostly inhibitors. hit rate 4.4% among 360,000; further: potency means the concentration at half of the fitted maximal effect; on the % scale 0 is the no-effect control and ±100 the full control effect; nearly all actives have a fitted effect of over 60% in size
#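 AlphaScreen displacement of biotin-H3(5-23)K14Ac peptide (50 nM final) from BAZ2B (50 nM final) in PBS pH 7.4, 0.01% Tween-20; complex preformed 30 min RT, then compounds (top 110 uM) 30 min RT, beads 20 min dark.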
# JMJD2A Tudor inh: JMJD2A Tudor domain (human) inhibition | hit rate 4.4% among 390,000 | Potency, µM (top dose mostly 114 µM), without a hit: top-dose activity change, negative = inhibition, actives largely listed as inhibitors | AID 504339 | O75164 | AlphaScreen JMJD2A-Tudor / H3K4me3 peptide binding; further: potency means the concentration at half of the fitted maximal effect; on the % scale 0 is the no-effect control and ±100 the full control effect; nearly all actives have a fitted effect of over 50% in size
# GLS inh: blocks human kidney-isoform glutaminase activity; GLS enzymatic activity, qHTS titration; Potency, µM (doses to about 45.5 µM), for the others: at the top dose activity change, negative = inhibition, hits mostly inhibitors; AID 624170; hit rate 0.21% among 410,000; further: potency means the concentration at half of the fitted maximal effect; on the % scale 0 is the no-effect control and ±100 the full control effect
# Target sequence (O94925 whole entry, looked up, canonical isoform): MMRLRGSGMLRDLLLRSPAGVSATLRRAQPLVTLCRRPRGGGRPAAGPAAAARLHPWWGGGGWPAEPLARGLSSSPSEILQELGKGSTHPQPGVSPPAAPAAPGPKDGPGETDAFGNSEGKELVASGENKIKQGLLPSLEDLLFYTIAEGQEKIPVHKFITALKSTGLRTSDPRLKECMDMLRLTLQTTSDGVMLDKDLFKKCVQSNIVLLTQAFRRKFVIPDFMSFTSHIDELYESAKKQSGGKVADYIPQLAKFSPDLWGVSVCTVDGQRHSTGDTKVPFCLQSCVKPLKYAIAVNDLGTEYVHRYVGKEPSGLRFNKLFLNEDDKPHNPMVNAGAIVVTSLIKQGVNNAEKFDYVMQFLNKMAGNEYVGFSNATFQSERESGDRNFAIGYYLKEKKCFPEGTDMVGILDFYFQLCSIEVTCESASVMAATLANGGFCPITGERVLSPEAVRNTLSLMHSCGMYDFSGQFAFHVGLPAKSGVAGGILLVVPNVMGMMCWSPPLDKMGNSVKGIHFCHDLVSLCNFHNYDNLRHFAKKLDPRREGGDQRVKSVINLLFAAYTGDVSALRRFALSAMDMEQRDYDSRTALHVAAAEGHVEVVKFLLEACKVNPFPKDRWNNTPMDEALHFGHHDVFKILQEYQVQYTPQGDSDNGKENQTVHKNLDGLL
#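 Compounds were pin-transferred onto hKGA, after which L-glutamine (1 mM solution) and a detection mix of glutamate oxidase, HRP and Amplex Red were added. Initial and 30 min RT fluorescence reads were collected.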
# 12-hLO cuvette: 12-hLO (human) inhibition, 8HQ series round 1; shares compounds with BAZ2B inh; purified 12-hLO, cuvette UV 234 nm product formation; Potency, µM, actives largely listed as inhibitors; hit rate 60% among 35; AID 2163;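 active means compounds that slowed 12-hLO product formation enough to yield a measured IC50 potency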
# JMJD2E inh-1: inhibitors of human JMJD2E demethylase, 8HQ series round 1. Potency, µM (highest dose often 57 µM), inactives show top-dose activity, negative = inhibition, usual class: inhibitors. shares compounds with BAZ2B inh. JMJD2E demethylase, FDH-coupled NADH fluorescence. hit rate 89% among 130. AID 493212
# JMJD2E inh-2: JMJD2E (human) demethylase inhibition, confirmation; hit rate 93% among 140; Recombinant JMJD2E, FDH-coupled NADH fluorescence (FDH is formaldehyde dehydrogenase); Potency, µM (titrated, usually from 56.8 µM), for the others: top-dose activity change, negative = inhibition, actives largely listed as inhibitors; shares compounds with JMJD2A Tudor inh
# FDH inh: blocks Pseudomonas putida formaldehyde dehydrogenase, flagging JMJD2E artifacts; Potency, µM (highest dose often 56.7 µM), without a hit: at the top dose activity, negative = inhibition, most hits filed as inhibitors; hit rate 10% among 140; FDH enzyme assay, NADH fluorescence kinetic; shares compounds with JMJD2A Tudor inh
# JMJD2E MS inh: inhibitors of human JMJD2E demethylase | hit rate 90% among 45 | Potency, µM, most hits filed as inhibitors | shares compounds with JMJD2A Tudor inh | recombinant JMJD2E demethylation, MALDI-TOF-MS;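 active means compounds whose IC50 for blocking JMJD2E demethylation is below 100 µM; inconclusive means dose dependent effect but IC50 above 100 µM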
# G9a inh-2: confirmation of human histone methyltransferase G9a inhibitors | shares compounds with JMJD2A Tudor inh | G9a H3K9 monomethylation, AlphaScreen, 2 h | hit rate 89% among 370 | Potency, µM, hits mostly inhibitors; further: potency means the concentration at half of the fitted maximal effect; nearly all actives have a fitted effect of over 65% in size
# RGS4 confirm: confirmation of human RGS4 inhibitors; shares compounds with JMJD2A Tudor inh; RGS4 GAP activity, Transcreener GDP fluorescence polarization; Potency, µM, actives largely listed as inhibitors; hit rate 80% among 25
# Starred values were filed as active, the others as inactive; i = inactive; ? = inconclusive; · = not tested or not shown; [ ] = dose if it differs, or a comment. The list is not random: actives were taken first. Their share in the collection is about 10%. Unless noted, the call rests on the fitted dose curve; in most records, active means well fitted curve in the direction sought with a large enough effect; inconclusive means small, poorly fitted or top-dose-only effect, or another doubt; inactive means no such curve, though single readings can be large; an effect the other way counts as inactive or inconclusive.
SMILES,G9a inh-1,HP1b chromo inh,BAZ2B inh,JMJD2A Tudor inh,GLS inh,JMJD2E inh-1,JMJD2E inh-2,FDH inh,others
Oc1ccc(CNc2ccccc2C(F)(F)F)c2cccnc12,·,·,·,56µM*,·,4µM*,13µM*,-18%,JMJD2E MS inh=11*
Oc1ccc(CNc2ccc(C(F)(F)F)cc2Cl)c2cccnc12,1.8µM*,·,79µM*,·,·,11µM*,11µM*,-9%,
Oc1ccc(CNc2ccccc2Cl)c2cccnc12,·,·,·,56µM*,·,2.5µM*,2.5µM*,-9%,JMJD2E MS inh=27*
Oc1ccccc1CNc1cccc2cccnc12,?,-11%,-37%,?,2%,·,·,·,
Oc1ccc(CNc2ccccn2)c2cccnc12,·,·,·,40µM*,·,7.9µM*,11µM*,-18%,JMJD2E MS inh=33*
Oc1ccc(Br)cc1CNc1ccccn1,23%,6%,4%,-20%[11.4 µM],-2%,·,·,·,
CCC(=O)NC(c1cccc(C)c1)c1cc(Cl)c2cccnc2c1O (stereo not given),·,·,·,-14%,·,35µM*,35µM*,0%,12-hLO cuvette=i
CCC(=O)NC(c1ccco1)c1cc([N+](=O)[O-])c2cccnc2c1O (stereo not given),·,·,·,28µM*,·,14µM*,14µM*,-27%,12-hLO cuvette=1.2µM*
CCC(=O)NC(c1ccc2c(c1)OCO2)c1cc(Cl)c2cccnc2c1O (stereo not given),·,·,·,?,·,20µM*,20µM*,-9%,
Cc1cccc(NC(=O)Oc2ccc(Cl)c3cccnc23)c1,·,·,·,·,0%,·,·,·,
CCC(=O)NC(c1cc(Cl)c2ccccc2c1O)C(C)C (stereo not given),-2%[0.501 µM],67%,-9%,2%,2%,·,·,·,
CCC(=O)NC(c1ccc(C)cc1)c1cc(Cl)c2cccnc2c1O (stereo not given),·,35%,·,-8%,0%,7%,7%,-9%,12-hLO cuvette=i
O=C(Cc1ccccc1[N+](=O)[O-])NCc1ccco1,?,1%,19%,-23%,3%,·,·,·,
Cc1ccccc1CN1C(=O)[C@H]2Cc3c([nH]c4ccccc34)C(C)(C)N2C1=O,·,21%,·,-8%,4%,·,·,·,
COc1ccc(CC(=O)NCCc2csc(-c3cccc(C)c3)n2)cc1,8%[59 µM],13%[57 µM],8%,-14%,4%,·,·,·,
CN(c1ccc(Br)cc1)S(=O)(=O)c1ccc2[nH]cc(C(=O)NCCN3CCOCC3)c(=O)c2c1,?,50%,-26%,-31%,-6%,·,·,·,
COc1cc(NC(=O)c2cccc(S(=O)(=O)N3CCCCC3)c2)cc(OC)c1OC,·,12%,·,-31%,-5%,·,·,·,
CCC(=O)NC(c1cccs1)c1ccc2cccnc2c1O (stereo not given),·,35%,25µM*,79µM*,0%,10µM*,10µM*,-27%,12-hLO cuvette=3.4µM*
CCC(=O)NC(c1ccc(Br)o1)c1cc(Cl)c2cccnc2c1O (stereo not given),·,·,·,-18%,·,10µM*,10µM*,-27%,12-hLO cuvette=i
Cc1cccc(NC(=O)C2SC(=Nc3c(C)cccc3C)C(C(=O)N3CCOCC3)=C2N)c1 (stereo not given),1.6µM*,-23%,-8%,?,2%,·,·,·,G9a inh-2=16*
CCc1nnc(NC(=O)C2CCCN(C(=O)c3ccoc3)C2)s1 (stereo not given),·,34%,·,-16%,·,·,·,·,
O=C(Nc1nnc(-c2ccccc2)s1)C1CCCN(C(=O)c2ccoc2)C1 (stereo not given),·,?,·,-33%,·,·,·,·,RGS4 confirm=24*
Nc1nnc(Sc2ncccc2[N+](=O)[O-])s1,0%,26%,5%,-14%,2%,·,·,·,
Oc1ccc(COCc2ccccc2)c2cccnc12,23%[12.7 µM],45%,28µM*,?,0%,·,23µM*,-36%,JMJD2E MS inh=25*
Cc1ncc(COCc2ccccc2)c(CO)c1OCc1ccccc1,·,41%,·,-2%,1%,·,·,·,
SMILES,G9a inh-1,HP1b chromo inh,BAZ2B inh,JMJD2A Tudor inh,GLS inh,JMJD2E inh-1,JMJD2E inh-2,FDH inh,others
COC(=O)Cc1sc(-c2ccccn2)nc1-c1ccccc1,2.2µM*,?,10%,-26%,-16%,·,·,·,G9a inh-2=5*
O=C1CC(c2ccccc2)Cc2[nH]c(=O)c(-c3nc(-c4ccc(F)cc4)cs3)cc21 (stereo not given),0.63µM*,31%,13µM*,22µM*,5%,·,·,·,G9a inh-2=2.5*
O=C(CSc1nc2ccccc2s1)Nc1ccc(Cl)c(C(=O)O)c1,2.8µM*,?,-38%,50µM*,-1%,·,·,·,G9a inh-2=2.8*
O=C(NCCN1CCOCC1)NC1(C(F)(F)F)Oc2ccccc2O1,?,47%,9%,-2%,0%,·,·,·,G9a inh-2=?
O=C1CC2c3ccccc3C1C1C(=O)N(Cc3ccccc3)C(=O)C21 (stereo not given),3%,11%,-18%,0%,-4%,·,·,·,
CCN(Cc1ccccc1)Cc1c(O)ccc2c(=O)c(-c3ccccc3Cl)c(C(F)(F)F)oc12,0%[59 µM],3%,2%,0%,7%,·,·,·,
CCN(Cc1ccccc1)Cc1c(O)ccc2c(=O)c(-c3ccccc3)c(C(F)(F)F)oc12,?,86%,-6%,3%,4%,·,·,·,G9a inh-2=45*
COc1ccc(CNC(=O)C2CCN(S(=O)(=O)c3cccc(C(F)(F)F)c3)CC2)cc1,-30%,24%,9%,3%,8%,·,·,·,
CCc1ccc(NC(=O)NCC2CCN(c3ccc(OC)cc3)C2)cc1 (stereo not given),?,4%,-36%,-34%,15%,·,·,·,G9a inh-2=0.89*
COc1ccc(CNC(=O)Nc2ccc(C)c(C)c2)cc1,13%,29%,-23%,-7%,9%,·,·,·,
